Source: paper PMC5540273 (PLoS ONE, 2017)

What was measured:
YSK1 = system: T1, YSK1
T1 construct: gene STK25

VPS34 = system: T2, VPS34
T2 construct: gene PIK3C3

TRKA = system: T3, TRKA
T3 construct: gene NTRK1

YSK4 = system: T4, YSK4
T4 construct: gene MAP3K19

VEGFR2 = system: T5, VEGFR2
T5 construct: gene KDR

[1] = system: TYK2(JH2domain-pseudokinase)
TIE2 = system: T6, TIE2
T6 construct: gene TEK

[2] = system: TYK2(JH1domain-catalytic)
YANK1 = system: T7, YANK1
T7 construct: gene STK32A

YANK3 = system: T8, YANK3
T8 construct: gene STK32C

TRKC = system: T9, TRKC
T9 construct: gene NTRK3
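Also: kd values determined as follow-up on hits from a single-replicate KINOMEscan panel screen.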

CCn1c(-c2ccccn2)nc2cnccc21 [SB-736398]
Kd (YSK1): > 10000 nM

CS(=O)(=O)c1ccc(-c2c(-c3ncn[nH]3)sc(N3CCOCC3)c2C#N)cc1
Kd (VPS34): 110 nM

Cc1cc(-c2ccc3c(c2)CC[C@@H](N[C@@H](C)c2ccccc2)C3)cnc1N.Cl [GW412617]
Kd (TRKA): 2500 nM
Kd (YSK4): 2400 nM

COc1ccc(Nc2nccc(-c3cccc(NC(=O)c4cc5cc(F)ccc5[nH]4)c3)n2)cc1 [GSK1229782]
Kd (TNIK): 820 nM

Cc1nnc(-c2ccc3occ(-c4ccc(S(C)=O)cc4)c3c2)[nH]1 (stereo not drawn)
Kd (VPS34): 62 nM

COc1cc(Nc2nccc(N3CCC(NC(=O)Nc4cc(C)ccc4C)C3)n2)cc(OC)c1OC (stereo not drawn) [GSK1379762]
Kd (ULK3): 4300 nM

Cn1ccc2ncnc(Oc3ccc(NC(=O)Nc4ccccc4)cc3)c21
Kd (VEGFR2): 45 nM
Kd (YSK4): 170 nM

COc1ccc2nc(-c3cccc(C)n3)nc(Nc3ccncc3)c2c1 [GSK204919]
Kd [1]: 2000 nM

Cc1c(Cn2ccn3c(=O)cc(N4CCOCC4)nc23)cccc1C(F)(F)F [GSK2289044]
Kd (VPS34): 64 nM

CCn1c(-c2cccnc2O)nc2cnccc21 [SB-736715]
Kd (WEE2): > 10000 nM

NC(=O)c1nnc2ccccc2c1N
Kd (TIE2): > 10000 nM
Kd (YSK4): 300 nM

Cc1ccc(-c2cc(-c3c[nH]nc3-c3ccccn3)ccn2)cc1 [GW684088]
Kd (TNIK): 160 nM
Kd (WNK4): > 10000 nM

O=C(Nc1ccccc1)Nc1cccc(Oc2ccc3nccn3n2)c1
Kd (TIE2): > 10000 nM
Kd (YSK4): 270 nM

Cc1ccc(C(=O)Nc2ccc(Nc3ccnc4cc(-c5ccccn5)ccc34)cc2O)cc1.Cl [GW440146]
Kd (TNK2): 120 nM

Cc1csc(-c2nc(Nc3ccncc3)c3ccccc3n2)n1 [GW869640]
Kd [2]: > 10000 nM
Kd [1]: 530 nM

Cn1cncc1-c1ccc2ncnc(Nc3ccc(OCc4ccccc4)cc3)c2c1 [GW320571]
Kd (YANK1): > 10000 nM

Cc1ccc(NC(=O)Nc2cccc(Cl)c2)cc1-c1ccc(C(=O)Nc2ccncc2)cc1 [GSK1398468]
Kd (YSK4): 61 nM

Cl.Oc1ccc(-c2nc(-c3ccccc3)[nH]c2-c2ccncc2)cc1 [SB-428218]
Kd [2]: > 10000 nM

O=c1cc(N2CCOCC2)nc2n(Cc3cccc(Cl)c3Cl)ccn12 [GSK2286295]
Kd (VPS34): 2.1 nM

CCCc1ccc(S(=O)(=O)NC2CCN(c3ccnc(Nc4ccc(F)cc4)n3)C2)cc1 (stereo not drawn) [GSK1379715]
Kd (TSSK1B): > 10000 nM
Kd (YANK3): > 10000 nM
Kd (YSK1): > 10000 nM

O=C(O)COc1ncnc2cc(-c3ccc4[nH]ncc4c3)sc12
Kd (YSK4): 20 nM

COc1ccc(CNC(=O)NC2CCN(c3ccnc(Nc4cc(OC)c(OC)c(OC)c4)n3)C2)cc1 (stereo not drawn) [GSK1379748]
Kd (ULK3): 550 nM

Nc1ncnc2[nH]c(-c3ccccc3)nc12 [AH5015]
Kd [1]: 96 nM
Kd (YANK1): > 10000 nM
Kd (YSK4): 270 nM

COc1cccc(NC(=O)NC2CCN(c3ccnc(Nc4ccc(F)cc4)n3)C2)c1 (stereo not drawn) [GSK1379721]
Kd (TRKC): 310 nM

O=C(Nc1n[nH]c2nc(-c3nccs3)c(Br)cc12)C1CC1 [SB-742251]
Kd (YSK4): 210 nM

COc1ccccc1-c1ccc2c(NC(=O)C3CC3)n[nH]c2n1 [SB-711239]
Kd (ULK3): > 10000 nM

Cc1cccc(-c2cc(Nc3ccncc3)c3ccccc3n2)n1 [GSK223675]
Kd (TXK): > 10000 nM

CS(=O)(=O)c1ccc(-c2nc3n(c2-c2ccncc2)CCC3)cc1 [SKF-105942]
Kd (TSSK1B): > 10000 nM
Kd (YANK3): > 10000 nM

Cc1ccccc1-n1cnc2c(N)ncnc21 [SKF-97510]
Kd (TLK1): > 10000 nM

Cc1cccc(-c2nc(-c3ccc(S(C)(=O)=O)cc3)sc2-c2ccnc(NCCc3ccccc3)c2)c1
Kd (VPS34): 8400 nM

Cn1ccc2ncnc(Oc3ccc(Nc4nc5ccccc5[nH]4)cc3)c21
Kd (TRPM6): > 10000 nM
